From PubChem BioAssay
The entries come from a sample that favours hits as a whole.
Ba CapD inh: blocks the Bacillus anthracis CapD enzyme. purified CapD enzyme, fluorescence intensity read-out; hits give low values. z-score (concentration not given with the values). 140,000 tested, 0.23% active. AID 492967; in the data active = z-score mostly below about -2.9, no sharp cut-off; inactive = mostly above about -1.9
Starred values were filed as active, the others as inactive.

SMILES	Ba CapD inh
O=C(ON1C(=O)CCC1=O)c1ccccc1Cl	-0.13
O=C(O)c1cc2cccc([N+](=O)[O-])c2[nH]1	-4.63*
Cc1ccc(C)n1-c1ccccc1C1C=NNC1=O (centres undefined)	-4.14*
COc1cccc(NC(=O)CSc2nc(NC3CCCCC3)c3ccccc3n2)c1	3.15
C1=C(c2cccnc2)Nc2ncnn2C1c1cccs1 (centres undefined)	92.3
N#CC1=C(N)OC(C2CC2)=C(C#N)C1c1cccs1 (centres undefined)	2.52
N#C/C(=C\Nc1ccc(C(N)=O)cc1)c1nc(-c2ccccc2)cs1	-0.455
CCNc1ccc([N+](=O)[O-])cc1	-4.51*
OCC1OC(Nc2ccccn2)C(O)C(O)C1O (centres undefined)	-0.04
Cc1ccc(/C=C2/C=CC(=O)O2)o1	-5.19*
CC(N=CC1=C(O)CNC1=O)c1ccccc1 (centres undefined)	-0.04
Cc1ccc(S(=O)(=O)c2nc(NC3CCS(=O)(=O)C3)sc2Cl)cc1 (centres undefined)	0.27
CC(C)c1ccc(NC(=O)CSc2nc3ccccc3n2S(C)(=O)=O)cc1	0.165
CCOc1cc(/C=C2\SC(=S)N(NC(=O)c3ccc(Br)cc3)C2=O)ccc1O	-0.2
Cc1ccc(-c2nn[nH]n2)cc1	0.305
C/C(=C\C(=O)c1ccc(C)o1)Nc1ccc(C(=O)O)cc1C	-4*
COC(=O)c1ccccc1NC(=O)c1sc2ncnc(N3CCC(C)CC3)c2c1C	0.115
COc1cc2c(cc1OC)C1N(CC2)C(C(=O)c2cccs2)=NN1c1ccccc1 (centres undefined)	32.2
Cc1[nH]c2ccccc2c(=O)c1Cc1c(C)[nH]c2ccccc2c1=O	-0.96
COc1ccc(S(=O)(=O)N(C(C)=O)c2ccc3oc(=O)sc3c2)cc1	-3.3
Cc1nn(CCCC(=O)N2CCCCC2)c(=O)c2c1sc1ccccc12	8.54
O=c1[nH]c(O)c(/C=N/Nc2ccccc2)c(=O)[nH]1	-1.33
O=C(Nc1ccc(C(=O)c2ccccc2)cc1)c1ccccc1	-1.41
CCOC(=O)c1[nH]c(=O)[nH]c1COC(=O)CNC(=O)c1ccccc1	-6.11*
COc1ccccc1N1C(=O)S/C(=C\c2ccccc2)C1=O	0.1
SMILES	Ba CapD inh
CC1CCc2c(sc(NC(=O)c3ccc(S(=O)(=O)N4CCc5ccccc54)cc3)c2-c2nc3ccccc3s2)C1 (centres undefined)	-0.08
CCCNC(=O)Cn1nc(C)c2sc3ccccc3c2c1=O	-5.81*
CCCCN(C(=O)c1nn(C)c2c1CSc1ccccc1-2)C1CCN(C(C)=O)CC1	0.005
COC(=O)CN1C(=S)N(C)C(=O)/C1=C/c1ccco1	-4.13*
C=CCc1ccc(O)c(OC)c1	-10*
COC(=O)C1=C(C)NC2=C(C(=O)CC(C)(C)C2)C1c1ccc(OCc2ccc(Cl)cc2)c(OC)c1 (centres undefined)	2.36
COC(=O)C1=C(C)N(C(C)C)C(=O)/C1=C\c1ccc(C(=O)O)cc1	0.22
CCOC(=O)C(Cc1c[nH]c2ccccc12)NC(=O)C(Cc1ccc(N(CCCl)CCCl)cc1)NC(C)=O (centres undefined)	-0.035
COc1ccc(N2C(=O)/C(=C/c3ccccc3OC)N=C2c2cccc(OC)c2)cc1	-0.685
COC(=O)C(=C/C=C/c1cccs1)C(=O)OC	-3.18
CN(C)/C=C/C(=O)c1cc(-c2ccccc2)no1	-3.65
O=C(Nc1ccccc1-c1nc2ccccc2[nH]1)c1ccc(S(=O)(=O)N2CCOCC2)cc1	0.47
N#CC1=C(SCC(=O)Nc2ccc(Br)cc2)NC(=O)CC1c1ccc2c(c1)OCO2 (centres undefined)	-0.255
Cc1ccc(C(=O)N2CCC(C)CC2)cc1	-0.14
CCc1ccc(C2=CC(=O)C=CC2=O)cc1	-0.415
CCc1nc(C)ccc1OCC(=O)O	-4.99*
O=C(O)c1ccc(NC2OC(CO)C(O)C2O)cc1 (centres undefined)	-6.54*
CCCCc1c(C)nc(N)[nH]c1=O	0.435
O=C1/C(=C/c2c(NCCO)nc3ccccn3c2=O)SC(=S)N1C1CCS(=O)(=O)C1 (centres undefined)	0
CCOC(=O)C1=C(O)c2ccccc2C1=O	0.15
CC(C)(C)OC(=O)NC(COC(=O)NNC(=O)c1ccccc1-n1cccc1)CC1CCCCC1 (centres undefined)	-0.225
O=C(O)c1cccc(-c2ccc(/C=C3/SC(=O)N(c4ccccc4)C3=O)o2)c1	18.1
CCN1C(=O)CC(c2ccccc2)S(=O)(=O)c2ccccc21 (centres undefined)	-0.565
COc1cc(C2C(C#N)=C(SCc3ccccc3)NC3=C2C(=O)CCC3)ccc1O (centres undefined)	0.35
N#Cc1ccc(SCCO)c([N+](=O)[O-])c1	0
SMILES	Ba CapD inh
O=C1c2ccccc2C(=O)N2CC3(c4ccccc4)CN1CC(c1ccccc1)(C2)C3=O	-0.085
N#Cc1cc(-c2ccc(Cl)cc2)cn(Cc2ccc(Cl)c(Cl)c2)c1=O	1.85
COc1cc(Br)c(CN2CCCC(COC(=O)NNC(=O)c3ccc(O)cc3)C2)cc1OC (centres undefined)	-0.55
COc1ccc(C2C(C(=O)N3CCCC3)CC(=O)N2c2ccc(OC)cc2)cc1 (centres undefined)	-0.055
CN(C)/C=C/C(=O)c1ccco1	-4.41*
Cc1cc(=O)oc2cc(NC(=S)N3CCCC3)ccc12	23.8
CCOC(=O)c1c[nH]c2c(F)ccc(F)c2c1=O	2.79
COc1cccc(N2C(=O)/C(=C/C=C/c3ccco3)C(=O)NC2=S)c1	-7.42*
CCCCn1c(O)c(C#N)c(C)c(N=Nc2ccc(OC)cc2)c1=O	-0.255
O=C(Nc1nc(=S)ss1)c1ccccc1Cl	-1.4
COc1cc(OC)c(OC)cc1/C=C1/SC(=S)N(CC(=O)O)C1=O	-3.78*
O=C(N/N=C/c1cc(F)c(F)cc1F)c1ccc2ccccc2c1	-0.565
CS(=O)(=N/C=C(\C#N)C(=O)c1ccco1)c1ccc(Cl)cc1 (centres undefined)	-2.38
CCOC(=O)C1=C(N)n2c(s/c(=C/c3ccccc3)c2=O)=C(C(=O)OCC)C1c1ccccc1 (centres undefined)	0.45
CN(CCOC(=O)N1CCC(O)(c2ccc(Cl)cc2)CC1)c1ccccc1	-0.585
COc1ccc(N(C(C)=O)S(=O)(=O)c2ccc(F)cc2)cc1	-7.35*
O=C(/C=C/c1ccco1)/C=C/c1ccco1	0.035
Cc1n[nH]c(C)c1CCc1nc2c3ccccc3nc(NCc3ccccc3)n2n1	0.115
COc1ccccc1/C=C1/SC(=S)NC1=O	-0.595
O=C1CC(=O)c2ccc3c4c(ccc1c24)C(=O)CC3=O	-5.06*
COc1ccc(-c2nc3ccccc3c(=O)n2NC(=O)c2ccc(OC)c([N+](=O)[O-])c2)cc1OC	-1.27
CSC(SC)=C(C#N)C(=O)c1cccc(C)c1	-1.52
N#C/C(=N/O)c1nc2ccccc2s1	-4.49*
CCC(=O)c1nc2ccccc2c(=O)n1-c1ccccc1C	0.355
CCOC(=O)NCCc1c(F)cccc1Cl	1.04
SMILES	Ba CapD inh
COC(=O)c1ccc2c(c1)NC(=O)c1ccccc1S2	-0.025
O/N=C/c1c[nH]c2ccccc12	-0.78
O=C(NCc1ccc(S(=O)(=O)N2C=CC(C(F)(F)F)=NCC2)s1)c1ccccc1	-1.64
Cc1c(NC(=O)CCN2C(=O)/C(=C/c3ccc(Cl)cc3Cl)SC2=S)c(=O)n(-c2ccccc2)n1C	0.185
CCc1c(C)nc(N)nc1N1NC1=S	-1.04
Cc1ccc(C2(O)CN(c3ccccc3C)C3=[N+]2CCCS3)c(C)c1 (centres undefined)	0.345
CCc1nc(CN2CCN(c3ccc(C(F)(F)F)cn3)CC2)c(C)[nH]1	-0.675
C=CCn1c(CO)nc2ccccc21	0.14
